Measurements as given in PubChem BioAssay (Tox21).
Records with an inconclusive call do not appear. Calls of active or inactive are those of the source. Unless noted, the call rests on the fitted dose curve.

Assays:
[1] = Nuclear factor erythroid 2-related factor 2/antioxidant responsive element (Nrf2/ARE) small molecule agonists: qHTS cell viability counter screen in human keratinocytes (AID 1919968; active means well fitted curve in the direction sought with a large enough effect in the repeat runs; an effect the other way counts as inactive or inconclusive; further: nearly all actives have a fitted effect of over 55% in size; further: potency means the concentration at half of the fitted maximal effect)
Procedure, shortened: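 KeratinoSens HaCaT cells, 1,500/well, preincubated 5 h, then exposed to compounds in DMSO for 23 h at 37 C/5% CO2. Viability read as CellTiter-Fluor fluorescence after 1 h, in the same wells as the ARE-luciferase read.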

[2] = Nuclear factor erythroid 2-related factor 2/antioxidant responsive element (Nrf2/ARE) small molecule agonists: luciferase reporter gene qHTS assay in human keratinocytes (AID 1919969); further: nearly all actives have a fitted effect of over 35% in size; further: potency means the concentration at half of the fitted maximal effect
[3] = target: Gonadotropin-releasing hormone receptor (Homo sapiens) (UniProt P30968); assay: Human gonadotropin-releasing hormone receptor (GnRHR) small molecule agonists, calcium flux assay in GnRHR-HEK293 cells (AID 1920063); further: nearly all actives have a fitted effect of over 35% in size
Procedure, shortened: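 HEK293 cells stably expressing human GnRHR were dye-loaded for 1 h at 37 C. Compound was added in agonist mode and fluorescence (Ex/Em 480/540) recorded kinetically for 3 min. Fifteen concentrations, triplicates.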

[4] = target: KiSS-1 receptor (Homo sapiens) (UniProt Q969F8); assay: Human kisspeptin (KISS1R) small molecule agonists, calcium flux assay in KISS1R-HEK293 cells (AID 1920064; active means well fitted curve in the direction sought with a large enough effect in the repeat runs; an effect the other way counts as inactive or inconclusive)
Procedure, shortened: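 HEK293 cells stably expressing human KISS1R were loaded with calcium dye for 1 h at 37 C, then given compound; fluorescence (Ex/Em 480/540) was read kinetically for 3 min. Fifteen concentrations, triplicate.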

[5] = G protein-coupled receptor (GPCR) small molecule agonists, calcium flux assay: HEK293 wild type cell line counter screen (AID 1920065)
Procedure, shortened: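 Wild-type HEK293 cells plated 18 h, loaded with calcium dye 1 h at 37 C, then compounds added in agonist mode (ATP as positive control). Kinetic fluorescence Ex/Em 480/540 recorded 3 min at 1 sec intervals; 15 concentrations, triplicate.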

[6] = p53 small molecule agonists, cell-based qHTS assay with rat liver microsomes: qHTS cell viability counter screen (AID 1963580); further: nearly all actives have a fitted effect of over 45% in size
Procedure, shortened: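 p53RE-bla HCT-116 cells were exposed 16 h at 37 C to compounds with rat liver microsomes (0.5 mg/mL) and NADPH (0.5 mg/mL). Viability was measured in the same wells as ATP content by CellTiter-Glo luminescence.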

[7] = p53 small molecule agonists, cell-based qHTS assay: qHTS cell viability counter screen (AID 1963581); further: nearly all actives have a fitted effect of over 45% in size
Procedure, shortened: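 p53RE-bla HCT-116 cells, compounds added 5 h after plating and incubated 16 h at 37 C. Cytotoxicity measured in the same wells as intracellular ATP by CellTiter-Glo luminescence after 30 min at room temperature.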

[8] = target: 5-hydroxytryptamine receptor 2A (Homo sapiens) (UniProt P28223); assay: 5-hydroxytryptamine receptor 2A (HTR2A) small molecule agonists, cell-based qHTS assay (AID 1963587); further: nearly all actives have a fitted effect of over 30% in size
Procedure, shortened: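 CHO cells stably expressing human HTR2A, plated 18 h, loaded with calcium dye 1 h at 37 C. Agonist mode: compounds added and intracellular calcium fluorescence recorded kinetically for 2 min at 1 sec intervals.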

[9] = target: Muscarinic acetylcholine receptor M1 (Homo sapiens) (UniProt P11229); assay: Cholinergic receptor muscarinic 1 (CHRM1) small molecule antagonists, cell-based qHTS assay (AID 1963588); further: nearly all actives have a fitted effect of over 40% in size
Procedure, shortened: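 CHRM1-CHO calcium-flux assay, antagonist mode. Cells were seeded 18 h, dye-loaded 1 h at 37 C and given compound for 5 min at RT, then acetylcholine was added at 50nM. FDSS fluorescence was read 3 min; 15 concentrations, three runs.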

[10] = target: Muscarinic acetylcholine receptor M1 (Homo sapiens) (UniProt P11229); assay: Cholinergic receptor muscarinic 1 (CHRM1) small molecule agonists, cell-based qHTS assay (AID 1963589); further: nearly all actives have a fitted effect of over 35% in size
Procedure, shortened: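 CHO cells stably expressing human CHRM1 were loaded with calcium dye for 1 h at 37 C, then compound was added in agonist mode. Intracellular calcium fluorescence was followed kinetically at 1 s intervals. Fifteen concentrations were tested in three independent runs.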

[11] = cAMP Responsive Elements (CRE) small molecule antagonists, cell-based qHTS assay (AID 1963591; active means well fitted inhibition curve with a large enough effect in the signal ratio in the repeat runs, not every such curve was filed as active; the % refers to the signal ratio)
Procedure, shortened: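 CRE-bla HEK293T cells plated 18 h, then given compound plus NKH477 at 0.25 uM final for 3 h at 37C. Beta-lactamase reporter read with LiveBLAzer B/G FRET substrate after 2 h at room temperature.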

[12] = target: Beta-2 adrenergic receptor (Homo sapiens) (UniProt P07550); assay: Adrenergic beta2 receptor (ADRB2) small molecule antagonists, cell-based qHTS assay (AID 1963592); further: nearly all actives have a fitted effect of over 50% in size; further: potency means the concentration at half of the fitted maximal effect; on activity change, negative = inhibition: series mostly up to about 92 µM
Procedure, shortened: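 Cells (CHO, stable ADRB2 overexpression) incubated 18-20hr at 37C; compounds added from DMSO; agonist mix (1nM isoproterenol, 100uM IBMX, 25uM Ro-20-1724) added; 0.5hr RT; d2-cAMP and anti-cAMP-cryptate added; 1hr RT; 665/615 nm read.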

[13] = target: D(2) dopamine receptor (Homo sapiens) (UniProt P14416); assay: Dopamine D2 receptor (DRD2) small molecule agonists, cell-based qHTS assay (AID 1963594); further: nearly all actives have a fitted effect of over 35% in size
Procedure, shortened: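 HEK293 cells stably expressing human DRD2, pre-treated with PDE inhibitor Ro20-1724 (0.1 mM final) and compound 10 min at room temperature, then stimulated with NKH477 (200nM […]) for 30 min. cAMP read by HTRF (665/620 nm).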

[14] = target: D(2) dopamine receptor (Homo sapiens) (UniProt P14416); assay: Dopamine D2 receptor (DRD2) small molecule antagonists, cell-based qHTS assay (AID 1963595; active means well fitted inhibition curve with a large enough effect in the signal ratio in the repeat runs, with a control signal flat; the % refers to the signal ratio)
Procedure, shortened: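 Cells were plated and grown for 24 h at 37 °C. Ro20-1724 (0.1 mM final) went in first, then compound for 10 min. NKH477 (200 nM) with quinpirole (12 nM) followed for 30 min at RT, then HTRF detection reagents for 1 h.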

[15] = cAMP Responsive Elements (CRE) small molecule agonists, cell-based qHTS assay (AID 1963590)
Procedure, shortened: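 CRE-bla HEK 293T cells, 2,000/well in DMEM with 10% dialyzed FBS and 25 mM HEPES, pre-incubated 18 h at 37 C, then exposed to compound 3 h at 37 C. Beta-lactamase reporter read with LiveBLAzer B/G FRET substrate after 2 h at room temperature.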

[16] = target: Beta-2 adrenergic receptor (Homo sapiens) (UniProt P07550); assay: Adrenergic beta2 receptor (ADRB2) small molecule agonists, cell-based qHTS assay (AID 1963593);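 further: CHO cells stably overexpressing human ADRB2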
Procedure, shortened: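 CHO cells stably over-expressing ADRB2 were plated overnight at 37C, then dosed with compounds plus a stimulation mix containing 100uM IBMX and 25uM Ro-20-1724 for 0.5hr at room temperature. cAMP was measured by HTRF competition, 1hr.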

[17] = p53 small molecule agonists, cell-based qHTS assay with human liver microsomes: qHTS cell viability counter screen (AID 1963579); further: nearly all actives have a fitted effect of over 45% in size
Procedure, shortened: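 After the 460/530 nm beta-lactamase read, CellTiter-Glo was added to the same wells and luminescence measured after 30 min at room temperature, giving viability of p53RE-bla cells treated 16 h with compounds plus microsomes and NADPH.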

[18] = target: 5-hydroxytryptamine receptor 2A (Homo sapiens) (UniProt P28223); assay: 5-hydroxytryptamine receptor 2A (HTR2A) small molecule antagonists, cell-based qHTS assay (AID 1963586); further: nearly all actives have a fitted effect of over 45% in size; further: potency means the concentration at half of the fitted maximal effect
Procedure, shortened: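 Antagonist-mode intracellular calcium assay: DOI (4 nM) added after 5 min compound pre-incubation at room temperature to dye-loaded HTR2A-CHO cells. Fluorescence followed for 3 min, sampled every second.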

[19] = p53 small molecule agonists, cell-based qHTS assay with rat liver microsomes (AID 1963578)
Procedure, shortened: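 Metabolic activation is supplied by rat liver microsomes with NADPH (each 0.5 mg/mL final). p53RE-bla cells incubate with compound 16 h at 37 C; reporter activity is measured by LiveBLAzer fluorescence.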

[20] = p53 small molecule agonists, cell-based qHTS assay (AID 1963582; active means well fitted activation curve with a large enough effect in the signal ratio in the repeat runs, not every such curve was filed as active; the % refers to the signal ratio)
Procedure, shortened: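 p53RE-bla reporter cells, compounds added in DMSO after 5 h plating, incubated 16 h at 37 C. Beta-lactamase read via 2 h room-temperature LiveBLAzer B/G FRET substrate, fluorescence intensity.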
On the % scale 0 is the no-effect control and ±100 the full control effect.

KiSS-1 receptor (Homo sapiens), sequence (Q969F8 whole entry, looked up): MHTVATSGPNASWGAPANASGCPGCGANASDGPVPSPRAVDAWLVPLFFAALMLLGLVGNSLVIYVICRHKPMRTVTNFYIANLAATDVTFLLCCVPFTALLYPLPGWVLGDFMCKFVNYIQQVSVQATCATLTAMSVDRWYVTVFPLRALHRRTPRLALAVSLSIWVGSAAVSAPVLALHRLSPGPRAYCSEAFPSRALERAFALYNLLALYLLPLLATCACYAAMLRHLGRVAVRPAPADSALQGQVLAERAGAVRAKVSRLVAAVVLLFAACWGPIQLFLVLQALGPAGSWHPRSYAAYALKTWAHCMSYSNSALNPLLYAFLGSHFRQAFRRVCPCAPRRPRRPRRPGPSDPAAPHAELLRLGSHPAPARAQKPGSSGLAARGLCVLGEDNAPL
Beta-2 adrenergic receptor (Homo sapiens), sequence (P07550 whole entry, looked up): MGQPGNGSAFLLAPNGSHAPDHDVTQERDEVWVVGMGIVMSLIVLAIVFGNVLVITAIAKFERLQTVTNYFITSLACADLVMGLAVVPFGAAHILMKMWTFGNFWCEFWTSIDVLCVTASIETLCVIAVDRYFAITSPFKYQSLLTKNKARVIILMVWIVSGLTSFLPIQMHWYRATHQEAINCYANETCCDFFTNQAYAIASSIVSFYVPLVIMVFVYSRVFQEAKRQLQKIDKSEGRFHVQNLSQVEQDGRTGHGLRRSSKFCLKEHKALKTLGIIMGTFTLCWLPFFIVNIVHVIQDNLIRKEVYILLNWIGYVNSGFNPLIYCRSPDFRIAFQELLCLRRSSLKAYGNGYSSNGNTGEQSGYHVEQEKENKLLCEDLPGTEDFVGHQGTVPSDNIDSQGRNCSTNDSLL
5-hydroxytryptamine receptor 2A (Homo sapiens), sequence (P28223 whole entry, looked up): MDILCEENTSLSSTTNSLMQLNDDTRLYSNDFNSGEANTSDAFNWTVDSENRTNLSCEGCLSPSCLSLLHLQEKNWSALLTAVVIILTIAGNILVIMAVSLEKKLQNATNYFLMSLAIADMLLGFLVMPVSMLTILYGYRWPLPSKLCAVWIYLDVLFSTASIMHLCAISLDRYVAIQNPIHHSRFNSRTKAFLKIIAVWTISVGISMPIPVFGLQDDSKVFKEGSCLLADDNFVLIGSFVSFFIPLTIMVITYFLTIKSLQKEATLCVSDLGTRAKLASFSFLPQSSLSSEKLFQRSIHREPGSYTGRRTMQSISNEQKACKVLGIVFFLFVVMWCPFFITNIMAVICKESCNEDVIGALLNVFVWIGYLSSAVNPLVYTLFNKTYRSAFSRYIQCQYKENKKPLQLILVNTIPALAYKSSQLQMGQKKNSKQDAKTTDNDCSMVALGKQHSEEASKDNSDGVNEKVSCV
Muscarinic acetylcholine receptor M1 (Homo sapiens), sequence (P11229 whole entry, looked up): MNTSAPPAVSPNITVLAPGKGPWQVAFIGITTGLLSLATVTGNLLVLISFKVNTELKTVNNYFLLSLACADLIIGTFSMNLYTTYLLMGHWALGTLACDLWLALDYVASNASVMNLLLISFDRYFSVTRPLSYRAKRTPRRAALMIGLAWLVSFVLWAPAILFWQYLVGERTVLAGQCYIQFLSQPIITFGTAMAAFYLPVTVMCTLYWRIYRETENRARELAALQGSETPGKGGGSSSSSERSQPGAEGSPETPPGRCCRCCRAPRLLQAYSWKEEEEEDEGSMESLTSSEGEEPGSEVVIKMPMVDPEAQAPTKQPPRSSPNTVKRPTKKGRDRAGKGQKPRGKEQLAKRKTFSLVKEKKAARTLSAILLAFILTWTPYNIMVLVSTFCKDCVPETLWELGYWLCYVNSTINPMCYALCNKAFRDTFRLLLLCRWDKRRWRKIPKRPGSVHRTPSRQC
D(2) dopamine receptor (Homo sapiens), sequence (P14416 whole entry, looked up): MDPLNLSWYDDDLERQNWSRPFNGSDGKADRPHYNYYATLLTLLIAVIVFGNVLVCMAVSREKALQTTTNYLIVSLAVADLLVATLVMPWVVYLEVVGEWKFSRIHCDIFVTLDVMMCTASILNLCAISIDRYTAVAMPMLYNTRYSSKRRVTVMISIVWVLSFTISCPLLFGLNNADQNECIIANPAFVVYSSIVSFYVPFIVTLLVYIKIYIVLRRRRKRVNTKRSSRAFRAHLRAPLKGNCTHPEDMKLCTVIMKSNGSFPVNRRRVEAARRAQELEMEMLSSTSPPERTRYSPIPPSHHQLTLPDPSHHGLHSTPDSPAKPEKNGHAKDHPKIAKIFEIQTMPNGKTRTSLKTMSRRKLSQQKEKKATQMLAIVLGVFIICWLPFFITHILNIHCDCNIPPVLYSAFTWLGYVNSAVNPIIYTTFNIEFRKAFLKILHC
Gonadotropin-releasing hormone receptor (Homo sapiens), sequence (P30968 whole entry, looked up): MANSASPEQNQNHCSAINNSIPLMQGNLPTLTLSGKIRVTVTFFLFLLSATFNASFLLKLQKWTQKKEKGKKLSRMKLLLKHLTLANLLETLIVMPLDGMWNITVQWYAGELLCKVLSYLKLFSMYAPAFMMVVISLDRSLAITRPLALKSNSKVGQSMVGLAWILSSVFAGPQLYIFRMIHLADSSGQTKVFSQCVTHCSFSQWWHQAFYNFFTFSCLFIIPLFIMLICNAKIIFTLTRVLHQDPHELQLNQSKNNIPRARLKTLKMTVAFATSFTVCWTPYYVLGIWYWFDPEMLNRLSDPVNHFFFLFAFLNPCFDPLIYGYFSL

CCOC(=O)OC(C)OC(=O)[C@@H]1N2C(=O)[C@@H](NC(=O)[C@H](N)c3ccccc3)[C@H]2SC1(C)C (some centres undefined)
inactive: Potency [1] | Potency [2] | Potency [3] | Potency [4] | Potency [5] | Potency [6] | Potency [7] | Potency [8] | Potency [9] | Potency [10] | Potency [11] | Potency [12] | Potency [13] | Potency [14]

CCCCC(CC)CNCC(CC)CCCC (centres undefined)
inactive: Potency [1] | Potency [2] | Potency [3] | Potency [4] | Potency [5] | Potency [7] | Potency [8] | Potency [9] | Potency [10] | Potency [15] | Potency [11] | Potency [12] | Potency [16] | Potency [13] | Potency [14]

COC=O
inactive: activity change, negative = cytotoxicity [1] -1.85% [at 8.39 µM] | activity, positive = activation [2] -9.06% [at 8.39 µM] | activity change [3] -1.66% [at 5.22 µM, hits give high values] | activation [4] -0.791% [at 6.97 µM] | activity change, negative = cytotoxicity [17] -1.32% [at 5.99 µM] | activity change, negative = cytotoxicity [6] 1.32% [at 5.99 µM] | activity change, negative = cytotoxicity [7] -1.7% [at 5.99 µM] | activation [8] -0.022% [at 7.02 µM] | activity, negative = inhibition [9] 1.52% [at 5.58 µM] | activation [10] -0.541% [at 6.97 µM] | activation [15] -0.656% [at 8.39 µM] | activity change, negative = inhibition [11] 12.8% [at 8.39 µM] | activity change, negative = inhibition [12] 14.4% [at 8.39 µM] | activation [13] -14.1% [at 8.39 µM] | activity change, negative = inhibition [14] -12.2% [at 8.38 µM]
active: Potency [18] 3.09 µM

CCCCCC/C=C/C=O
inactive: Potency [1] | Potency [2] | Potency [3] | Potency [4] | Potency [17] | Potency [6] | Potency [7] | Potency [18] | Potency [8] | Potency [9] | Potency [10] | Potency [12] | Potency [16] | Potency [14]

CCCCCCCC/C=C\CCCCCCCCO
inactive: Potency [1] | Potency [2] | Potency [3] | Potency [4] | Potency [17] | Potency [6] | Potency [7] | Potency [18] | Potency [8] | Potency [9] | Potency [15] | Potency [11] | Potency [13] | Potency [14]
active: Potency [12] 54.4 µM

OC/C=C/c1ccccc1
inactive: Potency [1] | Potency [2] | Potency [3] | Potency [4] | Potency [17] | Potency [6] | Potency [7] | Potency [18] | Potency [8] | Potency [9] | Potency [10] | Potency [15] | Potency [11] | Potency [12] | Potency [16] | Potency [13] | Potency [14]

Cc1[nH]nc2c1N=C(c1ccccc1Cl)c1cc([N+](=O)[O-])ccc1N2
active: Potency [1] 24.3 µM | Potency [2] 54.5 µM | Potency [12] 21.7 µM
inactive: Potency [3] | Potency [4] | Potency [5] | Potency [18] | Potency [8] | Potency [9] | Potency [10] | Potency [11] | Potency [13]

CCCCCC1Nc2cc(C(F)(F)F)c(S(N)(=O)=O)cc2S(=O)(=O)N1 (centres undefined)
inactive: Potency [1] | Potency [2] | Potency [3] | Potency [4] | Potency [19] | Potency [17] | Potency [6] | Potency [7] | Potency [20] | Potency [8] | Potency [9] | Potency [10] | Potency [12] | Potency [16] | Potency [13] | Potency [14]
